# Results: PubChem BioAssay AID2014 (Sanford-Burnham Center for Chemical Genomics, 2009)
# In all, about 290,000 compounds went through this assay and about 3,000 (1%) were called active. How the calls were made is not given here. This excerpt belongs to a sample that is enriched for actives.
# Target: Polyadenylate-binding protein 1 (Homo sapiens) (UniProt P11940)
# Assay: blockers of PABP interaction with poly(A) – biochemical, fluorescence polarization, uHTS, primary screen (AID 2014);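 further: calls also rest on retests at 20 µM and on dose response follow-up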
# Settings: PABP-poly(A) RNA binding, stronger effect = higher value
# Polyadenylate-binding protein 1 (Homo sapiens), sequence (P11940 whole entry, looked up): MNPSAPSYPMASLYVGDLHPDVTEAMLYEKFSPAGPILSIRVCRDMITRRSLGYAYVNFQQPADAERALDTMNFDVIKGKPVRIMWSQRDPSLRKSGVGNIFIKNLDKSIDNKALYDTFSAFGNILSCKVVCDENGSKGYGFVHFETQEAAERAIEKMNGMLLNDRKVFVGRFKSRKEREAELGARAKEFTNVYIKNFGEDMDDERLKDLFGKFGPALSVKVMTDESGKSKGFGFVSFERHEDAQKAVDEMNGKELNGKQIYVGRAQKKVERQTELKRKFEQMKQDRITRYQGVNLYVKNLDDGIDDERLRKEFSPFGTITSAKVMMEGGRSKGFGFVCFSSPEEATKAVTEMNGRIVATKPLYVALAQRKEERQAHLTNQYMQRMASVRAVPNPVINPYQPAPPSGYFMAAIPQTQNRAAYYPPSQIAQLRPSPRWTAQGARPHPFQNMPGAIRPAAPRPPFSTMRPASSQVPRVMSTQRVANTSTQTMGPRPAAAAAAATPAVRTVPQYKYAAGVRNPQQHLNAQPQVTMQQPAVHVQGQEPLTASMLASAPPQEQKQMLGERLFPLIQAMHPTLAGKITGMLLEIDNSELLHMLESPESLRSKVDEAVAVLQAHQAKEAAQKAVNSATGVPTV
Structure (SMILES),inhibition (at 35 µM),"inhibition (confirmation repeats, at 20 µM) [%]"
C=CCn1c(SCc2csc(C)n2)nc2scc(-c3ccc(C)o3)c2c1=O,6.5% (inactive),
COc1cc2c(cc1O)[C@H](Cc1ccc(Oc3cc(C[C@@H]4NCCc5cc(OC)c(O)cc54)ccc3O)cc1)NCC2,0.1% (active),91.3
CCCc1nc2c(c(=O)c3ccccc3n2C)c(=O)n1-c1cc(C)cc(C)c1,4.7% (inactive),
COC(=O)CCCC1=CC2=CC(=O)C(C)(OC(=O)c3cccs3)C(=O)C2=CN1CC(C)C (stereo not drawn),36.8% (active),67.3
C/C(=N\Nc1nncc2ccccc12)c1ccc(Cl)c([N+](=O)[O-])c1,2% (inactive),
CCN1CCN(CCNC(=O)c2ccc(/C=C3/Sc4ccccc4N(Cc4cccc(C)c4)C3=O)cc2)CC1,60.2% (active),75.8
COc1ccccc1NC(=O)CSc1nnc(C)n1CC1CCCO1 (stereo not drawn),9.2% (inactive),
Cn1cc(CNC(=O)c2ccc(OC3CCN(Cc4ccccn4)CC3)cc2)cn1,9.6% (inactive),
O=C1OC(/C=C/c2ccccc2)=NC/1=C/c1ccco1,16.6% (inactive),5.2
Cc1cc(F)ccc1S(=O)(=O)N1CCCOC1CNC(=O)C(=O)NCCC1=CCCCC1 (stereo not drawn),0.9% (inactive),
Cc1ccc(-n2c(O)c(C=Nc3ccc(S(=O)(=O)Nc4ncccn4)cc3)c3ccccc3c2=O)cc1C,-8.1% (active),94.9
COc1ccc(Cc2nnc(NC(=O)Cc3cccs3)s2)cc1,72.4% (active),
COc1cccc(/C=C2/SC(=S)N(CC(=O)NC3C=CS(=O)(=O)C3)C2=O)c1 (stereo not drawn),8.2% (inactive),
O=C(O)c1ccc(OCC2CCCO2)cc1 (stereo not drawn),6.4% (inactive),
O=C(N/N=C/c1c(Cl)[nH]c2ccccc12)c1sc2ccccc2c1Cl,-2.8% (inactive),
CCOC(=O)c1ccc(NC(=O)c2ccc(NC(=O)C3CCCO3)cc2)cc1 (stereo not drawn),-0.4% (inactive),
Cc1cc(C)nc(N/N=C/c2ccncc2)n1,2% (inactive),
CC(C)(C)C1C/C(=C/c2ccco2)C(=O)/C(=C/c2ccco2)C1 (stereo not drawn),-1.8% (active),53.3
O=C(c1ccc(CS(=O)(=O)c2ccccc2)o1)N1CCN(c2ccccc2)CC1,28.3% (active),62.1
COc1cc([C@H](Cc2ccccc2)NC(C)=O)oc(=O)c1,76.2% (active),
COc1ccccc1/C=C/C(=O)NC1CC2CCC1C2 (stereo not drawn),13.8% (inactive),
CCCCC(=O)Nc1ccc2c(c1)OCCO2,-6.8% (inactive),
CCOC(=O)C1=C(C)NC(=S)NC1c1cccs1 (stereo not drawn),3.2% (inactive),

Structure (SMILES),inhibition (at 35 µM),"inhibition (confirmation repeats, at 20 µM) [%]"
O=C(C[n+]1ccccc1)N/N=C/c1ccc(O)cc1,-10% (inactive),
O=C(CCc1nnc2ccc(NCCCN3CCCC3=O)nn12)NCc1ccccc1Cl,2.5% (inactive),
Cc1cc(NC(=O)c2ccc(F)cc2)ccc1NC(=O)c1ccco1,1.1% (inactive),
COCCCNC(=O)Cc1ccc(-n2c(C)nc3cccnc32)cc1,36% (inactive),12
O=C(N/N=C/c1cccc([N+](=O)[O-])c1)c1ccncc1,-0.6% (inactive),
Cc1ccc2nc3c(cc(C(=O)NCCc4ccccc4)c(=N)n3CC3CCCO3)c(=O)n2c1 (stereo not drawn),83.3% (active),
CCOC(=O)N1CCC(N2Cc3cccc(C(=O)Nc4c(C)cccc4CC)c3C2=O)CC1,-4.1% (inactive),
Cc1cccnc1CC(C)NC(=O)c1cc(COc2cncc(Cl)c2)on1 (stereo not drawn),-0.2% (inactive),
Cc1c(-c2cccc(Cl)c2)nc2ccccc2c1C(=O)OCC(=O)N(C)C1CCS(=O)(=O)C1 (stereo not drawn),6.7% (inactive),
COC(=O)c1cc(NS(=O)(=O)c2ccc3c(c2)c(=O)n(C)c(=O)n3C)cc(C(=O)OC)c1,3.8% (inactive),
Cc1cnc(C)c(N2CCN(C(=O)C3CCC(=O)N(CCc4cccc(F)c4)C3)CC2)n1 (stereo not drawn),4.1% (inactive),
Cc1ccc(S(=O)(=O)N2CCC(Oc3ccc(-n4cnnn4)cc3)CC2)cc1,6.3% (inactive),
COc1cc(C(F)(F)F)c(C(=O)N(C)c2ccc(Cl)cc2)cn1,-5.6% (inactive),
O=C(NCCc1nnc2ccc(SCC(=O)N3CCOCC3)nn12)c1ccccc1,6.6% (inactive),
N#CC1=C(N)C(C#N)(C#N)[C@H](c2ccsc2)[C@H]2COCC=C12,111% (inactive),0
Cn1ncc(Br)c1C(=O)NC1CCCC1,2.8% (inactive),
Cc1ccc(CNC(=O)Cc2cn(C)c3ccccc23)cc1,6.1% (inactive),
COc1ccc2cc(C(=O)NCC3CCCO3)[nH]c2c1 (stereo not drawn),0.3% (inactive),
CC[C@H]1CN2CCc3cc(OC)c(OC)cc3[C@@H]2C[C@@H]1C[C@H]1NCCc2cc(OC)c(OC)cc21,1.5% (inactive),
O=C(CSCc1ccccc1)N1CCc2ccccc21,2.2% (inactive),
Cn1c(CCc2ccccc2)nnc1SCC(N)=O,-5.2% (inactive),
O=C(CCCN1CCc2[nH]c3ccc(F)cc3c2C1)c1ccc(F)cc1,-1.4% (inactive),
COc1ccccc1N(CC(=O)NC1CCCC1)C(=O)C1(C)CC(=O)N=C2C=CC(C)=CN21 (stereo not drawn),4.1% (inactive),

Structure (SMILES),inhibition (at 35 µM),"inhibition (confirmation repeats, at 20 µM) [%]"
O=[N+]([O-])c1cc(Cl)cc(/C=N/NC(=S)Nc2cc(S(=O)(=O)N3CCOCC3)ccc2Cl)c1O,70.2% (active),
COC(OC)c1ccnc(SCc2ccccc2Cl)n1,-6.4% (inactive),
Cc1cccc(N2CCN(C(=O)/C=C/c3ccco3)CC2)c1C,-10.7% (active),96.7
c1ccc(C2=Nc3cccc4cccc(c34)N2)cc1,11.1% (inactive),
Cc1cccc(N(C(=O)Cn2nnc(-c3ccc(C)o3)n2)C(C(=O)NC2CCCC2)c2ccncc2)c1 (stereo not drawn),11.1% (inactive),
Cc1cccc(OCC(=O)NC2CC(C)(C)NC(C)(C)C2)c1,6.7% (inactive),
CC(=O)c1cnc(SCC(=O)O)nc1C,54.3% (active),68.8
C=CCn1cc(Cl)cc(C(=O)Nc2ccccc2)c1=O,-10% (inactive),
Cc1c(CC(=O)NCCCCCC(=O)O)c(=O)oc2cc3occ(-c4ccccc4)c3cc12,15.4% (inactive),
CN(C)S(=O)(=O)c1cccc(-c2nn(-c3ccccc3)cc2/C=C2\SC(=S)N(CC(=O)O)C2=O)c1,38.3% (inactive),
COc1ccc(C(CNC(=O)c2ccc(S(=O)(=O)Nc3ccccc3F)cc2)N(C)C)cc1 (stereo not drawn),53.4% (active),116
O=C1CC(c2ccccc2)C(=O)N1c1cccc(O)c1 (stereo not drawn),-5.5% (inactive),
COc1ccccc1C1=Nc2cccc3cccc(c23)N1,65.3% (active),86.4
O=C(COc1ccc([N+](=O)[O-])cc1)Nc1ccc(N2CCCC2)cc1,7% (inactive),
CN(C(=O)COC(=O)c1nc(Cl)ccc1Cl)C1CCS(=O)(=O)C1 (stereo not drawn),1.3% (inactive),
N#Cc1cccc(CN2CCC(=O)N([C@H](CO)c3ccccc3)CC2)c1,5.7% (inactive),
COCc1cc(C)n(CC(=O)NCC2CCCO2)c(=O)c1C#N (stereo not drawn),-1.9% (inactive),
COc1ccc(NC(=O)/C(C#N)=C\c2cc(OC)c(OCc3ccc(C(=O)O)cc3)cc2Br)cc1,7.9% (inactive),
Cc1ccc(C(=O)Nc2nnc(-c3cccs3)s2)cc1C,4.7% (inactive),
O=C(CN1CCC(O)(c2cccc(C(F)(F)F)c2)CC1)NCCc1ccccc1,-5% (inactive),
O=C1CC(NNc2ccccc2)C(=O)N1c1cccc(Cl)c1 (stereo not drawn),-2.5% (inactive),
Cc1cc(Cl)c2oc(C(=O)NC(C)c3ccncn3)c(C)c2c1 (stereo not drawn),-10% (inactive),
Cc1nnc(NC(=O)/C=C/c2ccco2)s1,-3.5% (inactive),8.4

Structure (SMILES),inhibition (at 35 µM),"inhibition (confirmation repeats, at 20 µM) [%]"
COc1cc(/C=C(\C#N)C(=O)Nc2ccc3ccccc3c2)c([N+](=O)[O-])cc1OC,-2.3% (active),70.5
CC(C)c1ccc(Cc2nnc(NCCCO)[nH]c2=O)cc1,3.4% (inactive),
O=C(CCC1CCN(C(=O)c2cccc(Cl)c2F)CC1)Nc1ccccc1,-10.6% (inactive),
NC(=O)COc1ccccc1C(=O)NC12CC3CC(CC(C3)C1)C2,-0.3% (inactive),
COc1cc(/C=C/C(=O)N2CCc3ccccc3C2)cc(OC)c1OC,2.6% (inactive),
CCC1CCCCN1C(=O)CSc1nc2c(c(=O)n1C)SC(C)C2 (stereo not drawn),-9% (inactive),
CCc1nnc(NC(=O)c2nc3nccc(C)n3n2)s1,-2.3% (inactive),
CCOc1cc(C2/C(=C(/O)c3ccc(S(=O)(=O)N4CCCCC4)cc3)C(=O)C(=O)N2CCOC)ccc1O (stereo not drawn),1.6% (inactive),
O=C(COC(=O)C12CC3CC(CC(C3)C1)C2)NCc1ccco1,26% (active),62.4
CC(/C=N/NC(=O)c1cc(-c2ccc3ccccc3c2)n[nH]1)=C\c1ccco1,9.9% (inactive),8.9
O=C(NCCCc1ccccc1)C(=O)NCC1OCCN1S(=O)(=O)c1ccccc1 (stereo not drawn),10.1% (inactive),
Cc1c(C)c(C)c2[nH]c(=S)[nH]c2c1C,9.8% (inactive),
COc1cccc(NC(=O)N2CCCC2C(=O)NC2CCCCC2)c1 (stereo not drawn),-0.6% (inactive),
CCN(CCCNC(=O)c1ccc2c(c1)NC(=O)CN2C)c1cccc(C)c1,0.9% (inactive),
O=C(N/N=C/c1ccccc1O)/C(=C/c1ccccc1)CCO,-0.9% (inactive),
Fc1ccccc1CNC(=S)Nc1ccc(Cl)cc1,59.1% (active),83
CSc1nc(-c2ccco2)nn1C(=O)CCc1ccccc1,7.1% (inactive),
CC1(C)CC(=O)NC=C(c2ccccc2)C1,-9.5% (inactive),
CC(NC(=O)c1cc(=O)[nH]c2ccccc12)c1ccc(F)cc1F (stereo not drawn),12.3% (inactive),
CCN(CC)c1ccc2oc(=O)c(C)nc2c1,116% (active),62.7
